PubChem BioAssay (NCATS)
“And” between values parts separate entries of the source, which are not always exact repeats. Identical values can stand only once. Inconclusive results are not listed. Where a call stands in place of a potency, no number is given. The source made the active and inactive calls. Unless noted, calls follow the shape of the dose curve; as a rule, active = well fitted curve in the direction sought with a large enough effect; inconclusive = small, poorly fitted or top-dose-only effect, or another doubt; inactive = no such curve, though single readings can be large; an effect the other way counts as inactive or inconclusive.

Columns and labels:
[1] = target: Alpha-galactosidase A (Homo sapiens) (UniProt P06280); assay: Counterscreen for Glucocerebrosidase Inhibitors: qHTS Assay for Human alpha-Galactosidase at pH 4.5 (AID 992)
Alpha-galactosidase A (Homo sapiens), sequence (P06280 whole entry, looked up): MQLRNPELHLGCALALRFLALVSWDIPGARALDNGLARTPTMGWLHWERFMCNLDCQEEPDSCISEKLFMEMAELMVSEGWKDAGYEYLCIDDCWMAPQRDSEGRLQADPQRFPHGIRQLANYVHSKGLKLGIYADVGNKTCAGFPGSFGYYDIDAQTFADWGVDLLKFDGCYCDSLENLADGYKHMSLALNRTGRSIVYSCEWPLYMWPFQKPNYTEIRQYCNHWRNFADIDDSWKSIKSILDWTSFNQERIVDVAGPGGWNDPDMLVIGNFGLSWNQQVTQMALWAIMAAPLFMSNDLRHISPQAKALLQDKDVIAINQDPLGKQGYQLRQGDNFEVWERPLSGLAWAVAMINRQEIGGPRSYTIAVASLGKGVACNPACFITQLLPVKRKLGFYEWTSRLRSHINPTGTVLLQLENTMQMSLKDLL
Method in brief: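 Quantitative HTS: compounds tested from 0.7 nM up to 77 uM against 2 nM enzyme with 80 uM 4-MU alpha-D-galactopyranoside. The 20 min room-temperature reaction is stopped with 1M NaOH/1M glycine, pH 10.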

[2] = target: alpha-glucosidase (Oryza sativa, rice) (UniProt Q653V4); assay: Counterscreen for Glucocerebrosidase Inhibitors: qHTS Assay for Rice alpha-Glucosidase at pH 5.0 (AID 997)
Method in brief: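 Rice alpha-glucosidase (4 nM final) with 400 uM 4-methylumbelliferyl-alpha-D-glucopyranoside in citrate buffer pH 5.0, 20 min at room temperature, stopped at pH 10; fluorescence 365/440 nm, compounds 0.7 nM–77 uM, AC50 from Hill fits.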

[3] = target: Alpha-galactosidase (Coffea arabica) (UniProt Q42656); assay: Counterscreen for Glucocerebrosidase Inhibitors: qHTS Assay for Coffee Bean alpha-Galactosidase at pH 5.9 (AID 998)
Alpha-galactosidase (Coffea arabica), sequence (Q42656 whole entry, looked up): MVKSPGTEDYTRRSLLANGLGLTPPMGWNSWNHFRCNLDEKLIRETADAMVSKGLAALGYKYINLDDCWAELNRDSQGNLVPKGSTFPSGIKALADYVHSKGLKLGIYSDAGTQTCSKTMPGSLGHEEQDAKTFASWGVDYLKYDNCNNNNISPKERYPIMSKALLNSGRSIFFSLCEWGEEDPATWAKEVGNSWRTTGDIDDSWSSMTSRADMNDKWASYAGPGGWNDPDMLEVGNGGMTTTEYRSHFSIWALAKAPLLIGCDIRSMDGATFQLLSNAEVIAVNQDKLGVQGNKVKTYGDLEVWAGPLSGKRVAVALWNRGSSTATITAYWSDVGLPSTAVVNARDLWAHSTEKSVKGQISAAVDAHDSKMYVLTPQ
Method in brief: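 Green coffee bean enzyme (2 nM final) was incubated with compounds (0.7 nM–77 uM) and 4-methylumbelliferyl alpha-D-galactopyranoside (80 uM) in citrate buffer pH 5.9, 20 min at room temperature. High-pH stop; fluorescence 365/440 nm; AC50 from Hill fits.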

[4] = Validation of Assay for Modulators of Lamin A Splicing (AID 1459; active = well fitted curve in the direction sought with a large enough effect in the signal ratio; the % refers to the signal ratio;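 also: cells exposed to compound for two days before reading; ratio rise marks activators and ratio drop marks inhibitors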)
Method in brief: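 Dual-reporter HeLa S3 line (lamin A-EGFP minigene, DsRed2) treated with compounds 48 hrs, 0.5% DMSO final. Endpoint: EGFP/DsRed2 total intensity ratio from laser-scanning microplate cytometry.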

[5] = qHTS Assay for Lipid Storage Modulators (AID 1519; calls by dose curve); conditions: Drosophila S3 cells, BODIPY lipid droplet/cell ratio, laser cytometry, cells loaded with oleic acid
Method in brief: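 Cells seeded at 5,000 per well were treated with compounds over a concentration series and loaded with oleic acid (400 uM, as added). Lipid droplet fluorescence (488 nm excitation, 500-530 nm channel) was read by laser-scanning cytometry and normalized to 20 uM Triacsin C.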

[6] = target: DNA repair nuclease/redox regulator APEX1 (Homo sapiens) (UniProt P27695); assay: qHTS Validation Assay for Inhibitors of the Human Apurinic/apyrimidinic Endonuclease 1 (APE1) (AID 1705;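 also: TAMRA fluorescence gain over two minutes as APE1 cuts a quenched THF abasic duplex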)
DNA repair nuclease/redox regulator APEX1 (Homo sapiens), sequence (P27695 whole entry, looked up): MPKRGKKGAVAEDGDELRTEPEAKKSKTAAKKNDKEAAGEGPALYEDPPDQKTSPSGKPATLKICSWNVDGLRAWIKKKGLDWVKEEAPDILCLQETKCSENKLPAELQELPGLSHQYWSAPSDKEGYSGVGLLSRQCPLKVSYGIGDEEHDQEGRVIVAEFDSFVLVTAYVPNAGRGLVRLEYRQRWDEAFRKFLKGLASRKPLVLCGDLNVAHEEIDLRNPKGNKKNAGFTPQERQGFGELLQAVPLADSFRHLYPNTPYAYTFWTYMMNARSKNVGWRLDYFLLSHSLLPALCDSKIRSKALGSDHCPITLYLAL
Method in brief: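 Substrate: 50 nM final fluorophore/quencher THF-abasic duplex. Enzyme preincubated with compounds 15 min, RT. Progress derived from fluorescence difference, third minus first kinetic read.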

[7] = Counterscreen for APE1 Inhibitors: Fluorescent Dye Displacement Validation Assay (AID 1707)
Method in brief: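 Compounds are scored by their ability to displace Thiazole Orange (250 nM) from a 50 nM TAMRA-tagged duplex bearing a tetrahydrofuran abasic site. Buffer is 50 mM Tris-HCl pH7.5, 50mM NaCl, 2 mM MgCl2, 0.01% Tween-20.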

[8] = qHTS for differential inhibitors of proliferation of Plasmodium falciparum line 7G8 (AID 1815);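 also: parasite growth measured after three days of incubation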; also: potency is read from the fitted curve at half-maximal effect
[9] = qHTS for differential inhibitors of proliferation of Plasmodium falciparum line GB4 (AID 1816); conditions: Potency: Plasmodium falciparum GB4 proliferation inhibition;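 also: parasite growth measured after 72 h incubation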; also: potency is read from the fitted curve at half-maximal effect
[10] = qHTS for differential inhibitors of proliferation of Plasmodium falciparum line D10 (AID 1877);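 also: parasites grown with compound for 72 h before DNA staining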; also: potency is read from the fitted curve at half-maximal effect
[11] = target: Endonuclease 4 (Escherichia coli (strain K12)) (UniProt P0A6C1); assay: Counterscreen for APE1 Inhibitors: qHTS Validation Assay for Inhibitors of Endonuclease IV (AID 1708)
Method in brief: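 2 nM enzyme was preincubated with compounds for 15 min at room temperature in 50 mM Tris-HCl pH 7.5, 50 mM NaCl, 2 mM MgCl2, 1 mM DTT, 0.01% Tween-20. 50 nM THF-abasic TAMRA/BHQ-2 duplex substrate started the reaction.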

[12] = qHTS for differential inhibitors of proliferation of Plasmodium falciparum line 3D7 (AID 1876); also: potency is read from the fitted curve at half-maximal effect
[13] = measured here: cell count channel max response
[14] = measured here: lipid channel max response

CCCCc1ccc(C(=O)O)nc1
outcome [1]: inactive | outcome [2]: inactive | outcome [3]: inactive | outcome [4]: inactive | activity change, negative = inhibition ([5]; at 25.7 µM (top of the series)): -2.75% (inactive) | activity change, negative = inhibition ([5]; at 57.5 µM (top of the series)): 1.57% (inactive) | max response [5, 13]: 0.85% and 4.91% | max response [5, 14]: -1.53% and 6.42% | Potency [6]: inactive | Potency [7]: inactive | Potency [8]: inactive | Potency [9]: inactive | Potency [10]: inactive

CCCN1CCO[C@@H]2c3cc(O)ccc3OC[C@H]21
outcome [1]: inactive | outcome [2]: inactive | outcome [3]: inactive | outcome [4]: inactive | Potency [6]: inactive | Potency [7]: inactive | Potency [11]: inactive | Potency [8]: inactive | Potency [9]: inactive | Potency [12]: inactive | Potency [10]: inactive

NCc1cc(=O)[nH]o1
outcome [1]: inactive | outcome [2]: inactive | outcome [3]: inactive | outcome [4]: inactive | activity change, negative = inhibition ([5]; at 57.5 µM (top of the series)): -0.672% (inactive) | max response [5, 13]: 5.31% | max response [5, 14]: 4.46% | Potency [6]: inactive | Potency [7]: inactive | Potency [11]: inactive | Potency [8]: inactive | Potency [9]: inactive | Potency [12]: inactive | Potency [10]: inactive

C[C@]12CCC3C(CC[C@H]4C[C@H](O)CC[C@]34C)C1CC[C@@H]2C(=O)CO (some centres not stated)
outcome [4]: inactive | Potency [6]: inactive | Potency [7]: inactive | Potency [11]: inactive | Potency [8]: 7.94 µM (active) | Potency [9]: 14.1 µM (active) | Potency [10]: 8.91 µM (active)

NC(=NCCC[C@H](N)C(=O)O)N[N+](=O)[O-]
outcome [1]: inactive | outcome [2]: inactive | outcome [3]: inactive | outcome [4]: inactive | activity change, negative = inhibition ([5]; at 57.5 µM (top of the series)): 0.0348% (inactive) | max response [5, 13]: -0.432% | max response [5, 14]: 0.435% | Potency [6]: inactive | Potency [7]: inactive | Potency [11]: inactive | Potency [8]: inactive | Potency [9]: inactive | Potency [12]: inactive | Potency [10]: inactive

CCCN(CCC)[C@@H]1CCc2ccc(O)cc2C1
outcome [1]: inactive | outcome [2]: inactive | outcome [3]: inactive | outcome [4]: inactive | activity change, negative = inhibition ([5]; at 57.5 µM (top of the series)): -4.72% (inactive) and 0.978% (inactive) | max response [5, 13]: -36.9% and -10.5% | max response [5, 14]: -41.2% and -9.44% | Potency [6]: inactive | Potency [7]: inactive | Potency [11]: inactive | Potency [8]: 8.91 µM (active) | Potency [9]: 14.1 µM (active) | Potency [12]: inactive | Potency [10]: inactive

CC[C@@H]1C(=O)OC[C@@H]1Cc1cncn1C
outcome [4]: inactive | activity change, negative = inhibition ([5]; at 57.5 µM (top of the series)): -0.176% (inactive) and -1.27% (inactive) | max response [5, 13]: 23.8% and 24.9% | max response [5, 14]: 22.1% and 21.9% | Potency [6]: inactive | Potency [7]: inactive | Potency [11]: inactive | Potency [8]: inactive | Potency [9]: inactive | Potency [12]: inactive | Potency [10]: inactive

CNCCc1c[nH]c2ccc(O)cc12
outcome [1]: inactive | outcome [2]: inactive | outcome [3]: inactive | outcome [4]: inactive | activity change, negative = inhibition ([5]; at 57.5 µM (top of the series)): 1.79% (inactive) and 0.655% (inactive) | max response [5, 13]: 5.25% and 4.7% | max response [5, 14]: 5.9% and 3.87% | Potency [6]: inactive | Potency [7]: inactive | Potency [11]: inactive | Potency [8]: inactive | Potency [9]: inactive | Potency [12]: inactive | Potency [10]: inactive

c1ccc2sc(C3(N4CCCCC4)CCCCC3)cc2c1
outcome [1]: inactive | outcome [2]: inactive | outcome [3]: inactive | outcome [4]: inactive | activity change, negative = inhibition ([5]; at 57.5 µM (top of the series)): -6.45% (inactive) and -1.27% (inactive) | max response [5, 13]: -3.55% and -30.8% | max response [5, 14]: 4.98% and -30.4% | Potency [6]: inactive | Potency [7]: inactive | Potency [11]: inactive | Potency [8]: 10 µM (active) | Potency [9]: 11.2 µM (active) | Potency [12]: 11.2 µM (active) | Potency [10]: 10 µM (active)

O=C(O)CC[N+](=O)[O-]
outcome [1]: inactive | outcome [2]: inactive | outcome [3]: inactive | outcome [4]: inactive | Potency [6]: inactive | Potency [7]: inactive | Potency [11]: inactive | Potency [8]: inactive | Potency [9]: inactive | Potency [12]: inactive | Potency [10]: inactive

O=C(O)[C@@H]1CCN1
outcome [4]: inactive | activity change, negative = inhibition ([5]; at 57.5 µM (top of the series)): 1.64% (inactive) | max response [5, 13]: -13.5% | max response [5, 14]: -13.6% | Potency [6]: inactive | Potency [7]: inactive | Potency [11]: inactive | Potency [8]: inactive | Potency [9]: inactive | Potency [12]: inactive | Potency [10]: inactive

NCCc1c[nH]c2ccccc12
outcome [1]: inactive | outcome [2]: inactive | outcome [3]: inactive | outcome [4]: inactive | activity change, negative = inhibition ([5]; at 57.5 µM (top of the series)): 5.62% (inactive) | max response [5, 13]: 8.58% | max response [5, 14]: 17.6% | Potency [6]: inactive | Potency [7]: inactive | Potency [11]: inactive | Potency [10]: inactive

C[N+](C)(C)CC(=O)O
outcome [3]: inactive | outcome [4]: inactive | Potency [6]: inactive | Potency [7]: inactive | Potency [11]: inactive | Potency [8]: inactive | Potency [9]: inactive | Potency [12]: inactive | Potency [10]: inactive

NCCc1c[nH]c2ccc(O)cc12
outcome [1]: inactive | outcome [2]: inactive | outcome [3]: inactive | outcome [4]: inactive | activity change, negative = inhibition ([5]; at 25.7 µM (top of the series)): -0.711% (inactive) | activity change, negative = inhibition ([5]; at 57.5 µM (top of the series)): 0.919% (inactive) | max response [5, 13]: -5.09% and -12.1% | max response [5, 14]: -6.32% and -9.72% | Potency [6]: inactive | Potency [7]: inactive | Potency [8]: inactive | Potency [9]: inactive | Potency [12]: inactive | Potency [10]: inactive

Cc1nccc2c1[nH]c1ccccc12
outcome [1]: inactive | outcome [2]: inactive | outcome [3]: inactive | outcome [4]: inactive | Potency [7]: inactive | Potency [11]: inactive | Potency [8]: 14.1 µM (active) | Potency [9]: 12.6 µM (active)

CC[C@@]1(O)C(=O)OCc2c1cc1n(c2=O)Cc2cc3ccccc3nc2-1
outcome [1]: inactive | outcome [2]: inactive | outcome [3]: inactive | activity change, negative = inhibition ([5]; at 57.5 µM (top of the series)): -4.36% (inactive) | max response [5, 13]: 13.2% | max response [5, 14]: 8.88% | Potency [6]: inactive | Potency [7]: inactive | Potency [11]: inactive | Potency [8]: 1.41 µM (active) | Potency [9]: 0.794 µM (active) | Potency [12]: 0.794 µM (active) | Potency [10]: 1.12 µM (active)

CC(=O)OCC1=C(C(=O)O)N2C(=O)[C@@H](N)[C@@H]2SC1
activity change, negative = inhibition ([5]; at 25.7 µM (top of the series)): 1.55% (inactive) | max response [5, 13]: 7.67% | max response [5, 14]: 10.5%
